About 1,500 (3.8%) of roughly 39,000 compounds were called active. The entries come from a sample that favours actives as a whole.
Test system: HSkMC (human skeletal muscle cells)
Test: cytotoxicity call (relative viability < 0.9)
Details: 10 µM

SMILES	cytotoxicity call
C1CCN(C[C@H]2CO[C@]3(CNCCOC3)C2)C1	inactive
NCc1[nH]nc2cc(F)ccc12	inactive
CN1CCc2cc3c(cc2C1O)OCO3.Cl (stereo unspecified)	inactive
[N-]=[N+]=NCC(=O)N1CCOCC1	inactive
c1ccc(-c2ccncc2)cc1	inactive
CC(C)Oc1ccc(CCN)cc1	inactive
O=c1cccc2n1C[C@@H]1C[C@H]2CN(C[C@H](O)/C=N/n2cnnc2)C1	inactive
CC(=O)NCCSS(C)(=O)=O.CN(C)c1ccc2c(-c3ccccc3C(=O)O)c3ccc(N(C)C)cc3[o+]c2c1	inactive
O=C(NN=Cc1ccc([N+](=O)[O-])o1)c1cc([N+](=O)[O-])cc([N+](=O)[O-])c1O	inactive
CC1CC(C)C(=O)C(C(O)CC2CC(=O)NC(=O)C2)C1 (stereo unspecified)	inactive
CC1(C)C(=O)C=CC2(C)C1CC(O)C1(C)C2CCC2(C)C(c3ccoc3)OC(=O)C3OC321 (stereo unspecified)	inactive
O=C(CBr)N1CC([N+](=O)[O-])([N+](=O)[O-])C1	inactive
Cc1ccc(OC(=O)N(C)C[C@@H]2OCc3ccccc3-c3c(n(C)c4ccccc34)C(=O)N([C@H](C)CO)C[C@@H]2C)cc1	inactive
CC(=O)[O][Hg][c]1ccccc1	active
CN1C(=O)[C@]23CC4=CC=C[C@H](O)[C@H]4N2C(=O)[C@@]1(CO)SS3	active
Oc1ccc(Cl)cc1Cc1cc(Cl)ccc1O	inactive
CC1=CC(=O)c2c(O)cccc2C1=O	active
COc1ccc(C(CN(C)C)C2(O)CCCCC2)cc1.Cl (stereo unspecified)	inactive
CCOC1OC2OC3(C)CCC4C(C)CCC(C1C)C24OO3 (stereo unspecified)	inactive
OCCN[C@@H]1c2ccccc2[C@H]2CNC[C@H]21	inactive
CNC(=O)Oc1cccc2ccccc12	inactive
O=C(Cc1ccccc1)c1ccccc1	inactive

SMILES	cytotoxicity call
COc1cc(CCN)ccc1O	inactive
COC1=CC(=O)OC(C=Cc2ccccc2)C1 (stereo unspecified)	inactive
CO[C@H]1[C@H]2CC[C@@H]1NC2	inactive
Nc1ccc2c(c1)CNCC2	inactive
CC(=O)OC1CC2C(C)(C)C(=O)C=CC2(C)C2CCC3(C)C(=CC(=O)OC3c3ccoc3)C12C (stereo unspecified)	inactive
CNC(=O)[C@H]1Cn2ccnc2C2(CCNCC2)O1	inactive
O=C1CO[C@H]2CNC[C@@H]2N1CC1CCCC1	inactive
CCN1C[C@]2(OC(=O)c3ccccc3NC(C)=O)CC[C@H](OC)[C@@]34[C@@H]2C[C@@H]([C@@H]13)[C@@]1(O)C[C@H](OC)[C@H]2C[C@@H]4[C@]1(O)[C@H]2OC	inactive
CCN1C(=O)/C(=C/c2ccc[nH]2)C(=O)NC1=S	inactive
c1ccc(CN2CCNCC2)nc1	inactive
CC1(C)[C@@H](C=C(Br)Br)[C@@H]1C(=O)O[C@@H](C#N)c1cccc(Oc2ccccc2)c1	inactive
O=C1C=C2C=CC3CC2(O1)C1CCCCN31 (stereo unspecified)	inactive
COC(=O)C[C@H]1CC[C@@H]2NC[C@H](O)COC[C@H]2O1	inactive
COC(=O)C[C@](O)(CCC(C)(C)O)C(=O)O[C@@H]1C(OC)=C[C@]23CCCN2CCc2cc4c(cc2[C@H]13)OCO4	active
CCCCC(=O)N1CC[C@H]2CNC[C@H]21	inactive
Cc1noc(C)c1CN1CCNCC1	inactive
COc1ccc(OC(=O)N(C)C[C@H]2OCc3ccccc3-c3c(n(C)c4ccccc34)C(=O)N([C@@H](C)CO)C[C@H]2C)cc1	inactive
CCCCCCCCCCCCCCCC[N+](C)(C)C.[Br-]	active
COC(=O)[C@]1(Cc2ccccc2N=[N+]=[N-])N=C(c2ccc(OCCCO)cc2)O[C@@H]1c1ccccc1N=[N+]=[N-]	active
CC(C)c1ccc2[nH]c(=O)c(CCN)cc2c1	inactive
Cc1cc(N(C)C)ccc1C[C@@H](C)N	inactive
C=C(C)[C@H]1O[C@H]2CC[C@@]3(C)[C@@](O)(CC[C@H]4[C@@H]5OC(C)(C)[C@H]6C[C@@H]7C(=C)Cc8c(Cl)cc9[nH]c(c5c9c8[C@@]76O)[C@@]43C)[C@]23O[C@@H]3[C@H]1O	inactive

SMILES	cytotoxicity call
O=C(NC(=O)c1c(F)cccc1F)Nc1cc(Cl)c(OC(F)(F)C(F)C(F)(F)F)cc1Cl (stereo unspecified)	inactive
Oc1cc(Cl)ccc1Oc1ccc(Cl)cc1Cl [listing 2 of 2 here]	inactive
CN1CCc2cc3c(cc2[C@@H]1O)OCO3	inactive
COc1ccc(OC(=O)N(C)C[C@@H]2OCc3ccccc3-c3c(n(C)c4ccccc34)C(=O)N([C@H](C)CO)C[C@H]2C)cc1	active
COc1cc([C@@H](O)CN)ccc1O	inactive
NCCc1ccc(S(N)(=O)=O)cc1	inactive
CO[C@H]1[C@@H](O)[C@@H](O[C@H]2CC[C@]3(C=O)[C@@H]4[C@@H](CC[C@]3(O)C2)[C@@]2(O)CC[C@H](C3=CC(=O)OC3)[C@@]2(C)C[C@H]4OC(C)=O)O[C@@H](C)[C@@H]1OC(C)=O	inactive
[N-]=[N+]=NCc1ccccc1C[C@]1(C(=O)NCc2ccccc2)N=C(c2ccc(OCCCO)cc2)O[C@H]1c1ccccc1N=[N+]=[N-]	inactive
CCN1C[C@H]2CN(Cc3nccn3C)C[C@H]2C1=O	inactive
O.O.O.O=C([O-])C1[O][Sb]2[O]C(=O)C([O]2)C(C(=O)[O-])[O][Sb]2[O]C(=O)C1[O]2.[K+].[K+] (stereo unspecified)	inactive
NC[C@@H](O)c1ccccc1	inactive
C[C@H]1CN([C@@H](C)CO)C(=O)CCCn2cc(nn2)CO[C@H]1CN(C)C(=O)Oc1ccc2ccccc2c1	inactive
Oc1cc(Cl)ccc1Oc1ccc(Cl)cc1Cl [listing 1 of 2 here]	active
Cc1nc(-c2ccc(-c3ccc(C(=O)N4CCc5cc6c(cc54)C4(CCN(C)CC4)CO6)cc3)c(C)c2)no1	active
COC(=O)[C@@]1(Cc2ccccc2N=[N+]=[N-])N=C(c2ccc(OCCCO)cc2)O[C@H]1c1ccccc1CN=[N+]=[N-]	inactive
C[C@@H]1C(=O)O[C@H]2[C@H](O)[C@@]34[C@@H]5OC(=O)[C@@]3(O[C@@H]3OC(=O)[C@H](O)[C@@]34[C@H](C(C)(C)C)[C@H]5O)[C@@]12O	inactive
CCOC(OCC)P(=O)(O)CCCN	inactive
CC(C)(C)OC(=O)N1C[C@H]2C[C@@H]1CN2	inactive
C[C@@]1(C(=O)O)[C@H]2CC[C@@H](O2)[C@@]1(C)C(=O)O	active
[O-][n+]1ccccc1[S][Zn][S]c1cccc[n+]1[O-]	active
N#CN1CCCC1	inactive
CCCCCCCCCCCCCCCC[n+]1ccccc1.[Cl-]	active

From the antibiotic and cytotoxicity screens of Wong et al. (2023)
